Active and inactive are the calls of the source. Unless noted, the rule behind the calls is not given here.
Key:
[1] = HepG2 liver cancer cell viability effects, profiling panel, resazurin fluorescence, 24 h, PK04 Diversity Set (AID 1172); conditions: higher = more signal; note: test concentration not given here
[2] = basal S. cerevisiae growth modulation, no modifier, primary screen, OD600, strain BY4716, 24 h, basal condition (AID 1173); conditions: OD600, 24 h, higher = more signal, called active from +8 up or from −8 down
[3] = MM1S myeloma cell viability, profiling panel, resazurin fluorescence, basal, 24 h, PK04 Diversity Set (AID 1174); conditions: higher = more signal, called active from +8 up or from −8 down;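 note: MM1S multiple myeloma cell line; test concentration not given here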
[4] = target: Dihydroorotate dehydrogenase (quinone), mitochondrial (Plasmodium falciparum (isolate 3D7)) (UniProt Q08210); experiment: PfDHODH enzyme inhibitors, primary screen, biochemical, C-terminal His tag, absorbance 600 nm (AID 1175); conditions: DCIP absorbance 600 nm, higher = more signal, called active from +8 up or from −8 down;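 note: recombinant parasite enzyme with a five histidine tag at its C terminus; test concentration not given here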
[5] = P. aeruginosa biofilm formation inhibitors, primary screen, strain PAO1, LB-PBS medium, absorbance 600 nm (AID 1176); note: test concentration not given here; conditions: P. aeruginosa PAO1 growth/biofilm, A600, 12 h; higher = more signal
[6] = S. cerevisiae RM11-1a growth modifiers, primary screen, strain RM11-1a, OD600, basal, 24 h (AID 1177); conditions: OD600, 24 h, higher = more signal, called active from +8 up or from −8 down;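 note: cultures grown under basal conditions with no added stressor; test concentration not given here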
[7] = E. coli acrAB mutant growth effects, primary screen, E. coli filamentation inducers, strain DRC39, OD650, 24 h (AID 1178); conditions: higher = more signal, called active from +8 up or from −8 down;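 note: growth measured as culture turbidity by optical density at 650 nm; test concentration not given here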
[8] = E. coli acrAB mutant growth effects, primary screen, E. coli filamentation inducers, strain DRC39, OD650, 48 h (AID 1179);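 note: screen aims at cell division blockers that make cells filament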; conditions: E. coli DRC39 delta-acrAB growth, higher = more signal, called active from +8 up or from −8 down
[9] = RPMI8226 myeloma cell viability, profiling panel, resazurin fluorescence, basal, 24 h, PK04 Diversity Set (AID 1180); conditions: higher = more signal;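 note: RPMI8826 multiple myeloma cell line at 5000 cells per well; test concentration not given here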
[10] = target: E3 ubiquitin-protein ligase XIAP (Homo sapiens) (UniProt P98170); experiment: XIAP binders, primary screen, biophysical, small-molecule microarray, fluorescence 635 nm (AID 1181); conditions: small-molecule microarray binding, higher = more signal;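 note: score merges 667 nm emission and signal to noise over triplicate slides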
Chain of E3 ubiquitin-protein ligase XIAP (Homo sapiens) (P98170 whole entry, looked up): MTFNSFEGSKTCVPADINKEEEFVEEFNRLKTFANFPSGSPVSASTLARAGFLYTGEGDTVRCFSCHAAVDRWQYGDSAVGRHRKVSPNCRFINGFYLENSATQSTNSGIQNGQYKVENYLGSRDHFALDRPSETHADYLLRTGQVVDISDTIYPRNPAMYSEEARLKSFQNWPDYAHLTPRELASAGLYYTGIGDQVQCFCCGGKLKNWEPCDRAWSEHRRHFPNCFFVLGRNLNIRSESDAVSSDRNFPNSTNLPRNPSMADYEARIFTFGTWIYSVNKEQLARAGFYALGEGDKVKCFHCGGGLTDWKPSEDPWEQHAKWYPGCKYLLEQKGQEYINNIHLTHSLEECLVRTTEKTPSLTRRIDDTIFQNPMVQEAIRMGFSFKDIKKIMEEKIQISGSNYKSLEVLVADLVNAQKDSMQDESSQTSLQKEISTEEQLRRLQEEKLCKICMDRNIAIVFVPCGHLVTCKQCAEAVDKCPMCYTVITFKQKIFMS

Chain of Dihydroorotate dehydrogenase (quinone), mitochondrial (Plasmodium falciparum (isolate 3D7)) (Q08210 whole entry, looked up): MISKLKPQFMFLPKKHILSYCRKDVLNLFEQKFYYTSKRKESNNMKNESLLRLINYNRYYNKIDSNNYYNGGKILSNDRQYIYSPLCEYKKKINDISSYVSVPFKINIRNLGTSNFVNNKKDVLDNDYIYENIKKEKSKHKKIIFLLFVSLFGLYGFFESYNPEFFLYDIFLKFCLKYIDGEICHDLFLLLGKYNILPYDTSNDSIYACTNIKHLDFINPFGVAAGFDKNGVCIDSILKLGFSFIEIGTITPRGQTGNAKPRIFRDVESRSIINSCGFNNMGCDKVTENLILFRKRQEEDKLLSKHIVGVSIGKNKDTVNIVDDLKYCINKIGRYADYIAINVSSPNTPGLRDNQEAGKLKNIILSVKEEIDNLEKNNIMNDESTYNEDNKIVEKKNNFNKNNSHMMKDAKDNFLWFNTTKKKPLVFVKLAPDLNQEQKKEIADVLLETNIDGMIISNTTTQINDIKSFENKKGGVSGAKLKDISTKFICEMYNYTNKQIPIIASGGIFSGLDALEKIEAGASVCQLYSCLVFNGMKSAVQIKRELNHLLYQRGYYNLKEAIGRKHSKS

| Structure (SMILES) | z-score [1] | z-score [2] | z-score [3] | composite z-score [4] | z-score [5] | z-score [6] | z-score [7] | z-score [8] | z-score [9] | composite z-score [10] |
| --- | --- | --- | --- | --- | --- | --- | --- | --- | --- | --- |
| C=CCNC(=O)[C@H]1[C@@H]2C(=O)O[C@@H](c3ccccc3)[C@@H](c3ccccc3)N2[C@@H](c2ccc(OCCO)cc2)[C@]12C(=O)N(C(=O)OCCOC)c1ccc(C#CCNC(N)=O)cc12 | 0.263 | 1.88 (inactive) | 0.31 (inactive) | -0.193 (inactive) | 1.45 (inactive) | 3.01 (inactive) | 1.45 (inactive) | 1.24 (inactive) | 1.09 | 0.0313 |
| COC(=O)[C@@]1(Cc2ccccc2)[C@H]2c3cc(C(=O)N(C)C)n(CCF)c3C[C@H]2CN1C(=O)c1ccccc1 | -0.537 | 1.34 (inactive) | -0.878 (inactive) | 0.288 (inactive) | 0.715 (inactive) | 0.155 (inactive) | -0.407 (inactive) | 0.0857 (inactive) | -0.329 | 0.0635 |
| CCCCC(=C=CC[C@@H](O)c1ccc(OCCO)cc1)CCO | 1.02 | -4.12 (inactive) | 1.54 (inactive) | -2.3 (inactive) | -0.0585 (inactive) | 0.271 (inactive) | 1.34 (inactive) | 0.672 (inactive) | 1.3 | 0.794 |
| O=C(N1CCOCC1)[C@]1(CCS(=O)(=O)c2ccccc2)N=C(c2ccc(OCCCO)cc2)O[C@@H]1c1ccccc1 | 0.945 | 1.14 (inactive) | 0.564 (inactive) | 2.06 (inactive) | -0.981 (inactive) | 2.17 (inactive) | 2.71 (inactive) | 0.546 (inactive) | 0.413 | 0.0379 |
| COc1cccc(C)c1NC(=O)O[C@H]1[C@H](OC(=O)Nc2ccccc2-c2ccccc2)[C@@H](OC(=O)Nc2ccccc2-c2ccccc2)[C@@H](OC)O[C@@H]1CO | -2.77 | 2.22 (inactive) | -3.21 (inactive) | 1.24 (inactive) | 1.23 (inactive) | 4.5 (inactive) | -0.349 (inactive) | -0.846 (inactive) | -2.61 | 0.268 |
| CC(C)(C)OC(=O)CC[C@]1(C(N)=O)N=C(c2ccc(OCCCO)cc2)O[C@H]1c1ccccc1N=[N+]=[N-] | 0.551 | 0.0323 (inactive) | -0.446 (inactive) | 0.982 (inactive) | -0.0279 (inactive) | 0.979 (inactive) | 0.0489 (inactive) | 1.12 (inactive) | 0.596 | 0.333 |
| COc1ccc(-c2cc3c(c(CCc4ccccc4)n2)[Si](C(C)C)(C(C)C)O[C@H]3c2ccccc2)cn1 | -0.166 | 0.871 (inactive) | 0.694 (inactive) | -0.575 (inactive) | 0.726 (inactive) | 0.868 (inactive) | -1.19 (inactive) | -0.893 (inactive) | -0.555 | -0.12 |
| CCN1C(=O)C2CC(=O)C3C(CN(S(=O)(=O)c4ccc(C)cc4)C3c3ccc(C)cc3)C2C1=O (stereo not given) | -0.733 | 0.728 (inactive) | -0.631 (inactive) | 0.551 (inactive) | -0.144 (inactive) | 0.5 (inactive) | -0.772 (inactive) | 0.346 (inactive) | -0.627 | -0.148 |
| Cc1c(NC(=O)/C(C#N)=C/C=C/c2ccc([N+](=O)[O-])cc2)c(=O)n(-c2ccccc2)n1C | -0.559 | -0.546 (inactive) | 0.11 (inactive) | 0.142 (inactive) | -0.736 (inactive) | -0.254 (inactive) | -0.465 (inactive) | -0.412 (inactive) | 0.664 | -0.0581 |
| OCCCc1cc[n+](Cc2cc3c(cc2Br)OCO3)cc1 | -0.0125 | -0.486 (inactive) | 0.463 (inactive) | -0.22 (inactive) | -0.653 (inactive) | -0.126 (inactive) | 0.311 (inactive) | -0.0111 (inactive) | 0.275 | -0.0931 |
| C[C@H]1C2[C@H](Cc3ccccc3)NC(=O)[C@]23C(=O)N[C@@H](Cc2ccccc2)C(=O)N2CCC[C@H]2C(=O)NC/C=C/CC/C=C/C3[C@@H]2O[C@]12C (stereo not given in full) | -0.661 | 0.321 (inactive) | -0.299 (inactive) | -0.0587 (inactive) | 0.355 (inactive) | -0.0615 (inactive) | 0.159 (inactive) | -0.882 (inactive) | -0.39 | -0.0663 |
| O=C(NCCN1CCOCC1)[C@@H]1c2ccccc2C(=O)N(CC23CC4CC(CC(C4)C2)C3)[C@H]1c1ccc(CO)cc1 | 0.258 | -1.18 (inactive) | 0.631 (inactive) | 0.533 (inactive) | -0.121 (inactive) | 1.19 (inactive) | 0.1 (inactive) | 0.108 (inactive) | 0.96 | 0.0593 |

Source: PubChem BioAssay
